A-T KAP1 phos = potential ataxia-telangiectasia treatment. Potency, µM (top dose mostly 57.5 µM), usual class: activators. AID 485349. F2112 A-T fibroblasts, KAP-1 phosphorylation AlphaLISA; neocarzinostatin DNA damage 30 min before lysis. 320,000 compounds, 0.19% hits; also: nearly all actives have a fitted effect of over 45% in size
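hTERT-immortalized A-T patient fibroblasts (F2112), 500 cells/well in OPTI-MEM, 1% FBS, got compounds for 60 min, then NCS for 30 min at 37C. Lysates were then assayed for phospho-KAP-1 by AlphaLISA (anti-pKAP1 donor, anti-KAP1 acceptor beads), 6 hr at 25C.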
ALOX12 inh = ALOX12 (human) lipoxygenase inhibition. 580,000 compounds, 1.1% hits. Potency, µM (titrated, usually from 108 µM), most hits filed as inhibitors. purified 12hLO, xylenol orange hydroperoxide absorbance. AID 1671190
Target sequence (P18054 whole entry, looked up): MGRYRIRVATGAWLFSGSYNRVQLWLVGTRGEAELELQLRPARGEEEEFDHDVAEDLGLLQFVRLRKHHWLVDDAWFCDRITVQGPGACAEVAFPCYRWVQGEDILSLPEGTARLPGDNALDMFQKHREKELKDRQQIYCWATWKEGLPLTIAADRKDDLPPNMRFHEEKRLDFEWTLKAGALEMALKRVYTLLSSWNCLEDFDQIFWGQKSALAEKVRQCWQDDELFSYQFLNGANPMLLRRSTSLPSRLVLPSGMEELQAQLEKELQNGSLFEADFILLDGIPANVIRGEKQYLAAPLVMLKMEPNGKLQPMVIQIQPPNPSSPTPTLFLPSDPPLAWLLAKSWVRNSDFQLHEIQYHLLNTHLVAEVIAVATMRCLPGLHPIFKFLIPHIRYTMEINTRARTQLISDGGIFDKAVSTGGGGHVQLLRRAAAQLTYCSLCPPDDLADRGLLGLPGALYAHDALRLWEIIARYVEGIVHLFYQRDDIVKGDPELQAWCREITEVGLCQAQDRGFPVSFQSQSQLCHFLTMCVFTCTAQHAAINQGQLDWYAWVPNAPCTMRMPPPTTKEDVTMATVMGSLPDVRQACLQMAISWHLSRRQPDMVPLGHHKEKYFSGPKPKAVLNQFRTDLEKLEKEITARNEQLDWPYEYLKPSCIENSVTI
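Purified human 12hLO at 150 nM in 25 mM Hepes, 0.01% Triton X-100, pH 7.0, preincubated 15 min at room temperature with compound. Reaction started with 40 uM arachidonic acid, 30 min at room temperature. Hydroperoxide measured by Fe-xylenol orange, 573/405 nm absorbance ratio.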
KCNH2 WT inh = blocks the wildtype human KCNH2 potassium channel; AID 720551; activity change, % at 1.84 µM; Q12809; 340,000 compounds, 0.37% hits; U2OS, BacMam KCNH2, thallium flux FluxOr; hits give low values;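 active = maximum activity change below -70%; inconclusive = maximum activity change between -70% and -50%; inactive = maximum activity change above -50%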
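U2OS cells were transduced with wild-type KCNH2 virus (2.03 x 10^8 / mL) for 4 h at room temperature, then cultured overnight at 37 C. Thallium flux was read with FluxOr dye. Rate constants were normalized to DMSO controls.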
KCNH2 3.1 block = inhibitors of human KCNH2 3.1 potassium channel isoform. 340,000 compounds, 0.95% hits. AID 720553. U2OS KCNH2 3.1, thallium flux FluxOr; hits give low values. activity change, % (tested at about 1.8 µM);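 active = maximum activity change below -70%; inconclusive = maximum activity change from -70% to -50%; inactive = maximum activity change above -50%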;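 also: thallium influx rate constant from kinetic fluorescence after stimulation buffer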
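Virally transduced U2OS (3.1 isoform, 4 h infection in dark at RT) → overnight 37 C → FluxOr + Red40 in HBSS/HEPES, 45 min → stimulation buffer, 2 min kinetic read → rate constant vs DMSO controls.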
Hits are given with their value; [ ] = another dose, or the depositor's remark. This is a sample that favours compounds with a hit; in the whole collection about 1.8% have one here. Unless noted, calls follow the shape of the dose curve; as a rule, active = well fitted curve in the direction sought with a large enough effect; inconclusive = small, poorly fitted or top-dose-only effect, or another doubt; inactive = no such curve, though single readings can be large; an effect the other way counts as inactive or inconclusive.

`CCOc1ccc(CCC2CCN(C(=O)Nc3ccccc3OC)CC2)cc1` gave ALOX12 inh inactive.
Screening CC(C)c1ccc(-c2nc3cc(NC(=O)c4cccnc4)ccc3o2)cc1 returned ALOX12 inh 40µM.
`COc1ccccc1NC(=O)Nc1nnc(N(C)C2CCCCC2)s1` gave ALOX12 inh inactive.
`CCOc1cc(/C=C/C(=O)c2cccc(Cl)c2)cc(Cl)c1O` gave ALOX12 inh 5.62µM.
For CCOC(=O)c1ccc(NC(=O)Nc2ccc3c(c2)OCCO3)cc1 the results were A-T KAP1 phos inactive, ALOX12 inh inactive, KCNH2 WT inh -75.6 and KCNH2 3.1 block inactive.
CCOC(=O)c1[nH]c(C)c(C(=O)OCC(=O)OC)c1C was read as ALOX12 inh inactive.
Screening C[C@H](CO)N1C[C@H](C)[C@@H](CN(C)S(=O)(=O)c2cn(C)cn2)Oc2c(NC(=O)Nc3ccc4c(c3)OCO4)cccc2C1=O returned A-T KAP1 phos inactive, ALOX12 inh inactive, KCNH2 WT inh inactive and KCNH2 3.1 block -123.
`CC(=O)NC(CCc1ccc(Cl)c(Cl)c1)c1cccc(O)c(=O)c1` (centres undefined) gave ALOX12 inh 39.8µM, KCNH2 WT inh inactive and KCNH2 3.1 block inactive.
`COC(=O)c1c(Cl)c(C)nc2c1c(C)nn2C` gave ALOX12 inh inactive.
Screening Cc1cccc(C)c1NC(=S)Nc1ccc(Cl)c(Cl)c1 returned A-T KAP1 phos inactive, ALOX12 inh inconclusive, KCNH2 WT inh inactive and KCNH2 3.1 block inactive.
Screening CN1CCN(C(c2ccc(F)cc2)c2ccc3cccnc3c2O)CC1 (centres undefined) returned KCNH2 WT inh inactive and KCNH2 3.1 block inactive.
`COc1ccccc1C(=O)NC(=S)Nc1ccc(NC(=O)c2ccco2)cc1` gave A-T KAP1 phos inactive[11.5 µM], ALOX12 inh inactive, KCNH2 WT inh inactive and KCNH2 3.1 block -72.9.
`COc1ccc(CNC(=O)c2cnc3c(cnn3C(C)C)c2)cc1` gave ALOX12 inh inactive.
Screening C[C@H](CO)N1C[C@H](C)[C@@H](CN(C)S(=O)(=O)c2ccccc2)Oc2c(NC(=O)NC3CCCCC3)cccc2C1=O returned A-T KAP1 phos inactive, ALOX12 inh inactive, KCNH2 WT inh inactive and KCNH2 3.1 block -166.
Screening Cc1[nH]n(-c2ccccc2)c(=O)c1/C=N/Nc1nncc(-c2ccccc2)n1 returned A-T KAP1 phos inactive, ALOX12 inh 15.8µM, KCNH2 WT inh inactive and KCNH2 3.1 block inactive.
Screening O=C(NCCN1CCCC1)c1cccc(Cl)c1 returned A-T KAP1 phos inactive, ALOX12 inh inactive, KCNH2 WT inh inactive and KCNH2 3.1 block inactive.
For CC(O)CNS(=O)(=O)c1cccc(C(=O)O)c1 (centres undefined) the results were ALOX12 inh inactive.
CCC(=O)NC(=S)Nc1ccc2oc(-c3ccc(OC)cc3)nc2c1 was read as A-T KAP1 phos inactive, ALOX12 inh inactive, KCNH2 WT inh inactive and KCNH2 3.1 block inactive.
For Oc1ccc(C2(c3ccc(O)cc3)CCCC2)cc1 the results were ALOX12 inh 35µM.
Cc1ccn2cc(-c3ccccc3)cc2c1 was read as ALOX12 inh 32µM.
For CSc1ccc(C2C(C(=O)c3ccco3)=C(O)C(=O)N2c2nnc(SC)s2)cc1 (centres undefined) the results were A-T KAP1 phos inactive, ALOX12 inh 40µM, KCNH2 WT inh inactive and KCNH2 3.1 block inactive.
For O=C1COCCN1C1CCN(Cc2ccccc2)CC1 the results were ALOX12 inh inactive[12.5 µM].
`CC(C)c1c(O)ccc2c1CC[C@H]1C(C)(C)CCC[C@]21C` gave ALOX12 inh inactive, KCNH2 WT inh inactive and KCNH2 3.1 block inactive.
Screening CC(C)Oc1ccc(C(CCNCc2ccc(O)cc2)c2ccccc2)cc1 (centres undefined) returned A-T KAP1 phos inactive, ALOX12 inh 40µM, KCNH2 WT inh inactive and KCNH2 3.1 block inactive.
`Cc1ccc(-c2csc(NC(=O)c3cc([N+](=O)[O-])ccc3N3CCOCC3)n2)cc1` gave A-T KAP1 phos inactive, ALOX12 inh inactive, KCNH2 WT inh -108 and KCNH2 3.1 block inactive.
For Cc1[nH]n(-c2ccc(Br)cc2)c(=O)c1/C=N/NC(=O)c1ccccc1 the results were A-T KAP1 phos inactive, ALOX12 inh inactive, KCNH2 WT inh inactive and KCNH2 3.1 block inactive.
COC(=O)N1C(=O)[C@](Cc2ccccc2)(c2ccccc2)N1C(=O)OC was read as A-T KAP1 phos 39.8µM, ALOX12 inh inactive, KCNH2 WT inh inactive and KCNH2 3.1 block inactive.
For CC1CN(C(=O)c2cc(-c3ccco3)[nH]n2)CCO1 (centres undefined) the results were ALOX12 inh inactive.
`Cc1nn(-c2ccccc2)c(Cl)c1/C=C1\SC(=S)NC1=O` gave A-T KAP1 phos inactive, ALOX12 inh 25µM, KCNH2 WT inh inactive and KCNH2 3.1 block inactive.
For Cc1ccc(Cc2c(-c3ccc(F)cc3)nc3cc(C)ccn23)cc1 the results were ALOX12 inh 20µM, KCNH2 WT inh inactive and KCNH2 3.1 block inactive.
`COc1ccc(C(=O)Nc2oc3c(C)cccc3c(=O)c2-c2ccc(OC)c(OC)c2)cc1OC` gave ALOX12 inh inactive.
`Cc1cc(Cl)cc2sc(=S)[nH]c12` gave ALOX12 inh 11µM, KCNH2 WT inh inactive and KCNH2 3.1 block inactive.
`CCOC(=O)C1=C(CN2CCN(C(=O)OC(C)(C)C)CC2)NC(=O)NC1c1ccccc1` (centres undefined) gave ALOX12 inh inactive.
CC(=O)c1ccc(NS(=O)(=O)c2cccc(C(=O)Nc3ccccc3C(=O)O)c2)cc1 was read as A-T KAP1 phos inactive, ALOX12 inh 32µM, KCNH2 WT inh inactive and KCNH2 3.1 block inactive.
COc1cccc(N2C(=O)NC(=NC3CCCCC3)C23CCCN(CC2CC2)C3)c1 (centres undefined) was read as ALOX12 inh inactive[6.33 µM].
`O=C(O)CNC(=O)c1cc(-c2ccccc2)nc2ccccc12` gave ALOX12 inh inactive.
CN(CC(=O)NC(=O)NC1CC1)Cc1cccc(F)c1 was read as ALOX12 inh inactive.
Cc1ccc(N(CC(O)CN2CCCCC2)S(=O)(=O)c2ccc(C)cc2)cc1 (centres undefined) was read as A-T KAP1 phos inactive, ALOX12 inh inactive, KCNH2 WT inh inactive and KCNH2 3.1 block -99.
CC(=O)C1=C(C)N(Cc2ccc(Br)cc2)C(=S)NC1c1ccc(F)cc1 (centres undefined) was read as ALOX12 inh 35.5µM.
For O=c1cc(CN2CCN(Cc3ccc(F)cc3)C(CCO)C2)[nH]c2ccccc12 (centres undefined) the results were A-T KAP1 phos inactive, ALOX12 inh 35.5µM, KCNH2 WT inh inactive and KCNH2 3.1 block inactive.
Screening Cc1ccc(-c2cc(-c3ccccc3Cl)c(C#N)c(N)n2)o1 returned A-T KAP1 phos inactive, ALOX12 inh 7.08µM, KCNH2 WT inh inactive and KCNH2 3.1 block inactive.
`Cc1cccc(CSCc2ccc(-c3nc(-c4ccc(Br)cc4)no3)o2)c1` gave ALOX12 inh 3.55µM.
For Cc1ccc(S(=O)(=O)N(C)CC(=O)Nc2nc3ccccc3s2)cc1 the results were A-T KAP1 phos inactive, ALOX12 inh inactive, KCNH2 WT inh inactive and KCNH2 3.1 block inactive.
For O=C(CSc1cnc2cc(S(=O)(=O)N3CCCCC3)ccc2n1)Nc1ccc(Cl)cc1 the results were ALOX12 inh inactive.
